PubChem BioAssay (Tox21)
Results filed as inconclusive are left out. Active and inactive are the calls of the source. Unless noted, the call rests on the fitted dose curve; in most records, active means well fitted curve in the direction sought with a large enough effect in the repeat runs; inconclusive means weak or mixed curves; inactive means no such curve, though single readings can be large; an effect the other way counts as inactive or inconclusive.

Experiments:
[1] = qHTS assay to identify small molecule antagonists of the estrogen related receptor (ERR) signaling pathway from Tox21 library - cell viability counter screen (AID 1224834); further: nearly all actives have a fitted effect of over 30% in size; further: potency means the concentration at half of the fitted maximal effect
Procedure, shortened: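 ERR cells, 2,000/well; 6 h settle at 37 C/5% CO2; pin-tool compound transfer in DMSO; 17.5 h at 37 C; CellTiter-Fluor, 30 min; fluorescence intensity.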

[2] = molecular target: Luciferin 4-monooxygenase (Photinus pyralis) (UniProt P08659); assay: qHTS assay to identify small molecule inhibitors of firefly luciferase (AID 1224835); further: nearly all actives have a fitted effect of over 25% in size; further: potency means the concentration at half of the fitted maximal effect
Chain of Luciferin 4-monooxygenase (Photinus pyralis) (P08659 whole entry, looked up): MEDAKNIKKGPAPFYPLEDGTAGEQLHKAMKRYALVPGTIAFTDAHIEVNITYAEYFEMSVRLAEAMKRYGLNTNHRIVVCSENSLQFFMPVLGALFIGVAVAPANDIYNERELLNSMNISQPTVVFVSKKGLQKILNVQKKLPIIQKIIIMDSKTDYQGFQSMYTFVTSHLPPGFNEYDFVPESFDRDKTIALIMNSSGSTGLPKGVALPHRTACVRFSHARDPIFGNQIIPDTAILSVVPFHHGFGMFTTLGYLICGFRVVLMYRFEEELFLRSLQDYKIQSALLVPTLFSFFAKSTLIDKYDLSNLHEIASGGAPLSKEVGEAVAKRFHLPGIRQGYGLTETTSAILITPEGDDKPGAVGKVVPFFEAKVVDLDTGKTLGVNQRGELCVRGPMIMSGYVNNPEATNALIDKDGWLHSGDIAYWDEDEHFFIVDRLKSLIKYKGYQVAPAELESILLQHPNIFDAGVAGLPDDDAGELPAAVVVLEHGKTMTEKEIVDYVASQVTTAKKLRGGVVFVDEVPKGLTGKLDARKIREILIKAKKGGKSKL
Procedure, shortened: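 Biochemical qHTS: compounds run as interplate titrations against purified firefly enzyme, with D-luciferin and ATP each at its KM concentration. Light output recorded by CCD imaging.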

[3] = qHTS assay to identify small molecule agonists of the constitutive androstane receptor (CAR) signaling pathway - cell viability counter screen (AID 1224836); further: on the % scale 0 is the no-effect control and ±100 the full control effect; nearly all actives have a fitted effect of over 45% in size
Procedure, shortened: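 Double-stable HepG2 hepatoma cells (hCAR plus CYP2B6-2.2kb) are treated for 23 h at 37 C with test compounds in 15-point concentration series. PK11195 at 0.75 uM final is co-added. Cell viability is quantified by CellTiter-Fluor.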

[4] = qHTS assay to identify small molecule antagonists of the constitutive androstane receptor (CAR) signaling pathway - cell viability counter screen (AID 1224837); further: on the % scale 0 is the no-effect control and ±100 the full control effect; nearly all actives have a fitted effect of over 45% in size
Procedure, shortened: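 Viability was measured with CellTiter-Fluor in a HepG2 line carrying stably transfected hCAR and a CYP2B6-2.2kb construct. Cells were exposed for 23 hr at 37 C to 15 compound concentrations with 50 nM CITCO as agonist.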

[5] = molecular target: Nuclear receptor subfamily 1 group I member 3 (Homo sapiens) (UniProt Q14994); assay: qHTS assay to identify small molecule antagonists of the constitutive androstane receptor (CAR) signaling pathway (AID 1224838);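 further: HepG2 cells stably expressing hCAR with CYP2B6 luciferase reporter stimulated by CITCO; nearly all actives have a fitted effect of over 40% in size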; further: potency means the concentration at half of the fitted maximal effect
Chain of Nuclear receptor subfamily 1 group I member 3 (Homo sapiens) (Q14994 whole entry, looked up): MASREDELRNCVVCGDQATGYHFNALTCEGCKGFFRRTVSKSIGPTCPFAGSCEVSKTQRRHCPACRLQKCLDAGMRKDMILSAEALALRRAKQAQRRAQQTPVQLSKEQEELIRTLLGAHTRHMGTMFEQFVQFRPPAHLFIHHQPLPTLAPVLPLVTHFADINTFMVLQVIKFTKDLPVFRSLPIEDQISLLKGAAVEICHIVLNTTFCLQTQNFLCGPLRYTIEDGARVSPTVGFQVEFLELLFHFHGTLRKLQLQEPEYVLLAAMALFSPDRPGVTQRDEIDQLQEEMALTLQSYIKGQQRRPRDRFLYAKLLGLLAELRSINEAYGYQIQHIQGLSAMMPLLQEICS
Procedure, shortened: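 Antagonist mode used CITCO at a final 50 nM to activate CAR in human hepatoma HepG2 cells carrying stable hCAR and a 2.2 kb CYP2B6 promoter-luciferase construct. Compounds were tested at 15 concentrations over 24 h, with luminescence as the end point.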

[6] = molecular target: Nuclear receptor subfamily 1 group I member 3 (Homo sapiens) (UniProt Q14994); assay: qHTS assay to identify small molecule agonists of the constitutive androstane receptor (CAR) signaling pathway (AID 1224839); further: on the % scale 0 is the no-effect control and ±100 the full control effect; nearly all actives have a fitted effect of over 15% in size
Procedure, shortened: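 Readout: firefly luciferase luminescence via ONE-Glo. System: HepG2 double-stable for hCAR and CYP2B6-2.2kb. Conditions: 15-point compound titration, PK11195 at 0.75 uM final, 24 h incubation.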

[7] = qHTS assay to identify small molecule antagonists of the estrogen related receptor signaling pathway with the pleiotropic PPARgamma coactivator (PGC) from Tox21 10K library - cell viability counter screen (AID 1224840; active means well fitted cell-killing curve with a large enough effect in the repeat runs, not every such curve was filed as active; further: on the % scale 0 is the no-effect control and ±100 the full control effect; nearly all actives have a fitted effect of over 40% in size)
Procedure, shortened: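 Multiplexed viability counter screen in the PGC/ERR cell line: cells treated with DMSO-dissolved compounds for 17.5 hours at 37 C, then viability measured as CellTiter-Fluor fluorescence.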

[8] = qHTS assay to identify small molecule agonists of H2AX (AID 1224845; active means well fitted activation curve with a large enough effect in the signal ratio in the repeat runs, not every such curve was filed as active; the % refers to the signal ratio; further: on the % scale 0 is the no-effect control and ±100 the full control effect)
Procedure, shortened: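 Wild-type CHO-K1 cells, plated overnight, exposed 3hr at 37C to 15 concentrations (0.76% DMSO final). Lysed, then HTRF anti-pH2AX (S139) cryptate and anti-H2AX-d2 antibodies, 24 hr room temperature; 665/620 nm emission read.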

[9] = qHTS assay to identify small molecule agonists of the hypoxia (HIF-1) signaling pathway (AID 1224846; active means well fitted activation curve with a large enough effect in the signal ratio in the repeat runs, not every such curve was filed as active; the % refers to the signal ratio; further: on the % scale 0 is the no-effect control and ±100 the full control effect)
Procedure, shortened: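 Compounds from the Tox21 10K library, dissolved in DMSO, are tested for induction of a hypoxia response element–controlled beta-lactamase reporter in ME-180 cells. Exposure lasts 17 hrs at 37C after a 5 hr settling period, followed by CCF4-AM FRET substrate.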

[10] = qHTS RealTime-Glo MT Cell Viability Assay in HepG2 cells - 24 hour (AID 1224867); further: nearly all actives have a fitted effect of over 50% in size; further: potency means the concentration at half of the fitted maximal effect; on activity change, negative = cytotoxicity: on the % scale 0 is the no-effect control and ±100 the full control effect
Procedure, shortened: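 Cell number in HepG2 cultures estimated from NanoLuc luminescence generated by metabolic reduction of a prosubstrate by living cells. The homogeneous, nonlytic format allowed repeated reads at 0, 8, 16, 24, 32 and 40 h of compound exposure.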

[11] = qHTS RealTime-Glo MT Cell Viability Assay in HEK293 cells - 32 hour (AID 1224868); further: nearly all actives have a fitted effect of over 50% in size; further: potency means the concentration at half of the fitted maximal effect
Procedure, shortened: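 Homogeneous bioluminescent viability format in HEK293 cells (600 cells/well). Following 5 h at 37 C/5% CO2, 23 nL compound was pintooled; the signal was measured repeatedly during 40 h incubation.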

[12] = molecular target: Thyrotropin receptor (Homo sapiens) (UniProt P16473); assay: qHTS assay to identify small molecule agonists of the thyroid stimulating hormone receptor (TSHR) signaling pathway (AID 1224843; calls by dose curve; further: on the % scale 0 is the no-effect control and ±100 the full control effect; nearly all actives have a fitted effect of over 45% in size)
Chain of Thyrotropin receptor (Homo sapiens) (P16473 whole entry, looked up): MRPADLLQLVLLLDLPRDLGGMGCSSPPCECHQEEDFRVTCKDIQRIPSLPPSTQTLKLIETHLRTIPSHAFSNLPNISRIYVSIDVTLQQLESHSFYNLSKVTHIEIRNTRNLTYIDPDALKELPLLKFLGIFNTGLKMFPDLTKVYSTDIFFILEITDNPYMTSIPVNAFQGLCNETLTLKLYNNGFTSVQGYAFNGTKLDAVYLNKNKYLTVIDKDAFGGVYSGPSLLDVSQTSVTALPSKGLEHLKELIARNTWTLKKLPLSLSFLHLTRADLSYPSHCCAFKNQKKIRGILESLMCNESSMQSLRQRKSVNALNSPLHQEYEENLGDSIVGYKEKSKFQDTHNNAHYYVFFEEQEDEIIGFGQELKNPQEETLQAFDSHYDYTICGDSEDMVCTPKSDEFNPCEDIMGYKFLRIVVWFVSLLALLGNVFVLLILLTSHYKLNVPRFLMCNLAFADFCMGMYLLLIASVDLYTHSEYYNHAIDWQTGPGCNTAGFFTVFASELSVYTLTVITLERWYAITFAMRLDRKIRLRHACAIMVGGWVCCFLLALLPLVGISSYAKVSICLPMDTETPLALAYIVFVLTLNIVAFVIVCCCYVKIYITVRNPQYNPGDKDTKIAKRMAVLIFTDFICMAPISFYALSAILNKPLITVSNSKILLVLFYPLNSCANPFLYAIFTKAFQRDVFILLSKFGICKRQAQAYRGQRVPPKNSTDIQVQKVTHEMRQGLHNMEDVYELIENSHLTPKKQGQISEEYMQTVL
Procedure, shortened: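 Agonist-mode screen: TSHR HEK293 cells received test chemicals for half an hour at room temperature, then HTRF cAMP detection reagents for one hour prior to fluorescence measurement. Each chemical ran as a 15-concentration series, triplicated.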

[13] = qHTS assay to identify small molecule agonists of the hypoxia (HIF-1) signaling pathway - cell viability counter screen (AID 1224844; calls by dose curve; further: nearly all actives have a fitted effect of over 50% in size; further: potency means the concentration at half of the fitted maximal effect; on activity change, negative = cytotoxicity: on the % scale 0 is the no-effect control and ±100 the full control effect)
Procedure, shortened: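 Cytotoxicity was measured in parallel with the HRE-driven beta-lactamase readout: after 17 hrs of compound exposure at 37C, HRE-bla ME-180 cells received CellTiter-Glo and luminescence was recorded 30 min later.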

[14] = A CellTox Green Cytotoxicity Assay to monitor cytotoxicity in HEK293 cells - 0 hour (AID 1224869); further: on the % scale 0 is the no-effect control and ±100 the full control effect; nearly all actives have a fitted effect of over 50% in size
Procedure, shortened: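 Cells (HEK293, 600/well) and dye reagent are dispensed together. After 5 h at 37 C, 23 nL compound is pinned in. Plates stay at 37 C for 40 h with fluorescence read at 0h, 8h, 16h, 24h, 32h and 40h.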

[15] = qHTS assay to identify small molecule agonists of H2AX - cell viability counter screen (AID 1224847; calls by dose curve; further: top concentration of the series differs between compounds; on the % scale 0 is the no-effect control and ±100 the full control effect; nearly all actives have a fitted effect of over 30% in size)
Procedure, shortened: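 For this counter screen, overnight-attached CHO-K1 cells received test compounds (15 concentrations, 0.76% DMSO final); 3 hr later at 37C, CellTiter-Glo reagent was added and luminescence recorded after 30 min at room temperature.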

[16] = qHTS assay to identify small molecule antagonists of the estrogen related receptor signaling pathway with the pleiotropic PPARgamma coactivator (PGC) from Tox21 10K library (AID 1224841; call rule not given here; further: potency means the concentration at half of the fitted maximal effect)
Procedure, shortened: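 Steps: plate 2,000 PGC/ERR cells per well; incubate 6 h at 37 C with 5% CO2; transfer compounds from DMSO stocks by pin tool; incubate 18 h at 37 C; add One-Glo; measure luminescence 30 min later.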

[17] = qHTS assay to identify small molecule agonists of the estrogen related receptor signaling pathway with the pleiotropic PPARgamma coactivator (PGC) from Tox21 10K library (AID 1224842); further: on the % scale 0 is the no-effect control and ±100 the full control effect; nearly all actives have a fitted effect of over 15% in size
Procedure, shortened: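 PGC/ERR reporter cell line, 2,000 cells per well, incubated 6 h at 37 C before 23 nL compound in DMSO was added. After 18 h at 37 C, One-Glo luminescence read following 30 min at room temperature.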

[18] = qHTS assay to identify small molecule agonists of the estrogen related receptor (ERR) signaling pathway from Tox21 library (AID 1224849; calls by dose curve; further: on the % scale 0 is the no-effect control and ±100 the full control effect; nearly all actives have a fitted effect of over 15% in size); details: ERR reporter cell line, ONE-Glo luciferase, 18 h; at 92.4 µM (top of the series) unless noted
Procedure, shortened: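 Cells carrying the ERR reporter were plated and allowed to settle for 6 h, exposed to library compounds for 18 h at 37 C, then lysed with ONE-Glo and luminescence measured.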

[19] = qHTS assay to identify small molecule antagonists of the estrogen related receptor (ERR) signaling pathway from Tox21 library (AID 1224848)
Procedure, shortened: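 Quantitative high-throughput format: ERR reporter cells (2,000/well) pre-incubated 6 h, treated 18 h at 37 C with compounds in DMSO alongside positive and negative controls, then read by ONE-Glo luminescence.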

C=CC(=O)[O-].C=CC(=O)[O-].[Zn+2]
active: Potency [2] 2.19 µM
inactive: Potency [1] | Potency [3] | Potency [4] | Potency [5] | Potency [6] | Potency [7] | Potency [8] | outcome [9] | Potency [10] | Potency [11]

C=C(C)C(=O)OCCCCCCCCCCCCC
inactive: Potency [1] | Potency [2] | Potency [3] | Potency [4] | Potency [5] | Potency [6] | Potency [7] | Potency [12] | Potency [13] | Potency [8] | outcome [9] | Potency [10] | Potency [11] | Potency [14]

CCCCCCCC/C=C\CCCCCCCCCCCC(=O)O
inactive: Potency [1] | Potency [2] | Potency [3] | Potency [4] | Potency [5] | Potency [6] | Potency [7] | Potency [8] | outcome [9] | Potency [15] | Potency [10] | Potency [14]

C[C@@H](CN(C)C)CN1c2ccccc2Sc2ccccc21
inactive: Potency [2] | Potency [5] | Potency [16] | Potency [17] | Potency [8] | Potency [15] | activity change, positive = activation [18] -18.9% [at 42.5 µM]
active: Potency [1] 26.6 µM | Potency [13] 19 µM | Potency [11] 21.3 µM

C[C@@H](O[C@H]1OCCN(Cc2n[nH]c(=O)[nH]2)[C@H]1c1ccc(F)cc1)c1cc(C(F)(F)F)cc(C(F)(F)F)c1
inactive: Potency [2] | Potency [4] | Potency [17] | Potency [14]
active: Potency [1] 26.6 µM | Potency [16] 29.8 µM | Potency [13] 21.3 µM | Potency [19] 23.7 µM | Potency [10] 21.3 µM | Potency [11] 16.9 µM

CCC(OCCCOC)OC(C)=O (stereo not given)
inactive: Potency [1] | Potency [2] | Potency [3] | Potency [4] | Potency [7] | Potency [12] | Potency [13] | Potency [8] | outcome [9] | Potency [15] | Potency [10] | Potency [11] | Potency [14]

C[C@@H](O)[C@H]1C(=O)N2C(C(=O)O)=C([C@H]3CCCO3)S[C@H]12
inactive: Potency [1] | Potency [2] | Potency [3] | Potency [4] | Potency [7] | Potency [12] | Potency [8] | outcome [9] | Potency [15] | Potency [10] | Potency [11] | Potency [14]

O=C(OC(=O)c1ccccc1)c1ccccc1
inactive: Potency [1] | Potency [2] | Potency [3] | Potency [4] | Potency [7] | Potency [12] | Potency [13] | Potency [8] | Potency [15] | Potency [10] | Potency [11] | Potency [14]

c1ccc2sc(SN(C3CCCCC3)C3CCCCC3)nc2c1
inactive: Potency [1] | Potency [2] | Potency [3] | Potency [4] | Potency [7] | Potency [12] | Potency [8] | outcome [9] | Potency [15] | Potency [10] | Potency [11] | Potency [14]

Cc1cc(=O)c2c(O)c3c(O)cc(=O)c4c3c3c(cc(O)c1c23)C(C)(C)C=4O
inactive: Potency [2] | activation [6] -14.4% [at 19 µM] | activation [12] 13.3% [at 19 µM] | activity change, negative = cytotoxicity [13] 15.9% [at 15.8 µM] | activation [9] -2.37% [at 15.8 µM] | activity change, negative = cytotoxicity [10] -25.2% [at 15.8 µM]
active: Potency [1] 1.46 µM | Potency [5] 2.59 µM | Potency [11] 1.17 µM
